# Laboratory results taken from PubChem BioAssay AID2158 (National Center for Advancing Translational Sciences (NCATS), 2009).
# Results filed as inconclusive are left out. The source made the active and inactive calls. Calls follow the shape of the dose curve; as a rule, active = well fitted inhibition curve with a large enough effect; inconclusive = small, poorly fitted or top-dose-only effect; inactive = no such curve, though single readings can be large or run the other way.
# Biological target: Cruzipain (Trypanosoma cruzi) (UniProt P25779)
# Sequence (P25779 123-467 limits assumed): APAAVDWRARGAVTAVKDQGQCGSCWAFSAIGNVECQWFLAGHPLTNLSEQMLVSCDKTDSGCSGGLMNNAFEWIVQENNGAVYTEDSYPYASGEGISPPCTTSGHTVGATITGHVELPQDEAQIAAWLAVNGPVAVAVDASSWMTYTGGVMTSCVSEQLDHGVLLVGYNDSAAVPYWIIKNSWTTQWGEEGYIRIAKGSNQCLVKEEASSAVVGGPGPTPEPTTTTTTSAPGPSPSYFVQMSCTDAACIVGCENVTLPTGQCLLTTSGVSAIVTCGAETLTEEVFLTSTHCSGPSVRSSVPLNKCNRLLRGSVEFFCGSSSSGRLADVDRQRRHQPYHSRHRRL
# Assay: Confirmation qHTS Assay for Inhibitors of Cruzain; also: nearly all actives have a fitted effect of over 40% in size;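 as to activity change, negative = inhibition: plate controls were uninhibited enzyme control for no effect and buffer wells lacking enzyme for full effect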
# Conditions: purified cruzain, Z-FR-AMC fluorescence, 0.01% Triton
# In short: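 Reaction progress from the 60 s rise in AMC fluorescence (ex 360, em 450 nm) after adding 2 uM Z-FR-AMC. Before this, 1.5 nM cruzain sat 15 min at room temperature with compound in pH 5.5 acetate buffer with 5 mM DTT and 0.01% Triton X-100.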
# Potency is read from the fitted curve at half-maximal effect.
SMILES,Potency,"activity change, negative = inhibition"
Cc1ccc(Cn2c(CCNC(=O)c3cccc(C)c3)nc3ccccc32)cc1,2820 nM (active),
N#Cc1nc(NCCCO)nc(Nc2ccccc2)n1,2240 nM (active),
CC(C)C[C@H](N)c1nnc(S(=O)(=O)Cc2ccc(F)cc2)o1,,-25.7% (inactive)
CCn1nc(-c2ccc(C)cc2)nc2c(=O)n(C)c(=O)nc1-2,2820 nM (active),
CC(C)(C)CNc1nc(C#N)nc(Nc2ccccc2)n1,2000 nM (active),
COc1cc(NC(=O)C(OC(=O)CNC(=O)c2ccccc2)c2ccccc2)cc(C(F)(F)F)c1 (centres undefined),31600 nM (active),
NC(=S)N/N=C/c1ccc(-c2cc(Cl)ccc2Cl)o1,2000 nM (active),
Cc1ccc2[nH]c(=O)c(CN(Cc3cccs3)Cc3nnnn3Cc3ccco3)cc2c1,,-23% (inactive)
Nc1ccc2c(c1)C(=O)C(=O)c1ccccc1-2,,-54.3% (inactive)
